Reference: PubChem BioAssay AID1851 (National Center for Advancing Translational Sciences (NCATS), 2009)
Several values for one entry are separate records, joined by “and”; a condition that tells them apart may be missing. Identical values can stand only once. About 5,700 (36%) of roughly 16,000 compounds were called active. Inconclusive results (about 24%) are left out. The call rests on the fitted dose curve; in most records, active means well fitted curve in the direction sought with a large enough effect; inconclusive means small, poorly fitted or top-dose-only effect, or effect the other way; inactive means no such curve, though single readings can be large or run the other way. The list shows a part of the results. Peptide text beside a SMILES is read from it.

Each compound was assayed against Cytochrome P450 1A2 (Homo sapiens) (UniProt P05177) (assay: Cytochrome panel assay with activity outcomes). Conditions: recombinant CYP, pro-luciferin dealkylation, luminescence, p450-cyp1a2; series mostly up to 57.1 µM; activity, negative = inhibition: at the top concentration.
Cytochrome P450 1A2 (Homo sapiens), sequence (P05177 whole entry, looked up): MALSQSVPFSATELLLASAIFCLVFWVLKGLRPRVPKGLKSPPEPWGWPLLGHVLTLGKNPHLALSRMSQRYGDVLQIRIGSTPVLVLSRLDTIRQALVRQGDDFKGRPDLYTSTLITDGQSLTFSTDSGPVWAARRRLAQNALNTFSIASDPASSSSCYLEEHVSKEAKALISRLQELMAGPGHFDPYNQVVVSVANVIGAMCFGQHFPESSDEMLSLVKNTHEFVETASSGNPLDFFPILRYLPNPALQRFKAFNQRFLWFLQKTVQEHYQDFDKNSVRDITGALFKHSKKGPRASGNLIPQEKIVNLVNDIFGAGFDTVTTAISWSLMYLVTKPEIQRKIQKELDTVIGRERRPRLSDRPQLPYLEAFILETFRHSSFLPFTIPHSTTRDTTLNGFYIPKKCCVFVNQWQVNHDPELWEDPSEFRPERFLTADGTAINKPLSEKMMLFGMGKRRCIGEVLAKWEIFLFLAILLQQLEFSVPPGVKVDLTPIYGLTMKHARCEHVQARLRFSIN
On the % scale 0 is the no-effect control and ±100 the full control effect.

AC50, inactive:
CC(=O)N[C@@H](CC(=O)O)C(=O)N[C@@H](CCC(=O)O)C(=O)O (Ac-Asp-Glu-OH)
CCCC1(C(=O)OC)C=C2C(=C(C)C(=O)C2C)CN1 (centres undefined)
O=S(=O)(c1ccccc1)N1CCC2(CCN(Cc3nccs3)CC2)CC1

AC50, active:
Cc1cnc(CNc2ncnc3ccc(-c4ccc5c(c4)OCO5)cc23)cn1 398 nM
c1ccc2c(Nc3ccncc3)nc(-c3ccoc3)nc2c1 158 nM
CCCSc1nc(NCc2ccco2)c2c3c(sc2n1)COC(C)(C)C3 794 nM
CNC(=O)/C=C1\NC(C)(C)Cc2c1ccc1ccccc21 6310 nM
COc1ccccc1-c1ccc2ncnc(NCCNC(C)=O)c2c1 5010 nM
Cc1nc2cnc(Nc3ccccc3)nc2n(C2CC2)c1=O 1000 nM
CCOC(=O)C(=Cc1ccc(-c2ccsc2C(=O)OC)o1)C(=O)OCC 14100 nM
COc1cccc(-c2ccc3ncnc(N(C)C)c3c2)c1 794 nM
CCOC(=O)c1ccc(S(=O)(=O)Nc2ccc3cn[nH]c3c2)cc1 5010 nM
O=c1c(CCc2ccccc2)nc2cncnc2n1C1CC1 6310 nM
Cc1noc2ncnc(Oc3ccc4ccccc4c3)c12 8910 nM
CN(C)CCCNC(=O)c1cc2c3ccccc3n(C)c2s1 14100 nM
Fc1ccc(Nc2nc(-c3ccoc3)nc3ccccc23)cc1 316 nM
c1ccc(-c2nc(-c3cccs3)[nH]c2-c2ccccc2)cc1 1000 nM
O=C(Nc1cccc(C(F)(F)F)c1)N(Cc1ccc(Cl)cc1)CC(O)C(F)(F)F (centres undefined) 12600 nM
COc1ccc(/C=N/NC(=S)NC2CCS(=O)(=O)C2)cc1OC (centres undefined) 6310 nM
CCN1CCN(c2nc(C)c3c(n2)CCCC3=O)CC1 2240 nM
CCCC(=O)Nc1nc2nc(-c3ccccc3)cc(-c3ccccc3)n2n1 2510 nM
COc1cccc(-c2nc(NCc3ccccc3OC)c3ccccc3n2)c1 631 nM
CC(C)CN(C)c1nc(N)c(C(=O)N=C(N)N)nc1Cl 794 nM
Cn1c(-c2ccc(Br)cc2)cnc1NCc1cccnc1 12600 nM
Cc1cccc(NC(=S)NC(=O)c2cc(-c3ccccc3)nc3ccccc23)c1 8910 nM
N#C/C(=C\c1cn[nH]c1-c1ccccc1)C(=O)NC1CCCCCC1 11200 nM
N#Cc1c(-c2ccc3c(c2)OCO3)ccn2nc(-c3cccc(C(F)(F)F)c3)nc12 56.2 nM
CCNc1ncc2nc(-c3cccs3)c(=O)n(C[C@H]3CCCO3)c2n1 2510 nM
COc1ccc(-c2cc(C3CCN(c4ccc(C(C)=O)cc4[N+](=O)[O-])CC3)[nH]n2)cc1 7080 nM
O=C1Nc2ccccc2Nc2ncccc21 2240 nM
C#CCSc1nncn1C(=O)/C=C/c1ccccc1 15800 nM
Cc1nc2cnc(N3CCNCC3)nc2n(-c2ccccc2)c1=O 10000 nM
COc1ccc(-n2c(=O)cnc3cnc(N4CCNCC4)nc32)cc1 12600 nM
COc1ccc(-n2c(=O)c(C)nc3cnc(N4CCNCC4)nc32)cc1 15800 nM
COc1ccc(-n2c(=O)c(C)nc3cnc(N4CCOCC4)nc32)cc1 12600 nM
c1ccn(-c2ccc(N3CCOCC3)cc2)c1 251 nM
CC(C)=CC(=O)Nc1nnc(C(C)C)s1 15800 nM
Cc1ccc(-c2csc(NC(=S)NC(=O)/C=C/c3ccco3)n2)cc1 5620 nM
Cc1cc2nc(C)n(CCCN)c2cc1C 12600 nM
NCCCc1ccc2oc3ccccc3c2c1 31.6 nM
Cc1ccc(C(=O)Nc2ccc(Cc3ccncc3)cc2)cc1[N+](=O)[O-] 282 nM
Cc1ccc(C(=O)Nc2ccccc2Oc2ccccc2)cc1[N+](=O)[O-] 12600 nM
Cc1ccc(C(=O)N/N=C\c2ccc[nH]2)cc1[N+](=O)[O-] 1780 nM
Cc1ccc(/C=N/NC(=O)c2cccs2)cc1[N+](=O)[O-] 2240 nM

activity, negative = inhibition, inactive:
CN(C)S(=O)(=O)Nc1ccccn1 -5.82% [at 11.4 µM]
O=C(O)Cc1ccc2ocnc2c1 12.6%
O=C(Oc1ccccc1)N1CCC2(CC1)CCN(c1ccccc1)CC2 -17.5%
CCS(=O)(=O)N1CCC(C(=O)NCCN2CCN(Cc3ccccc3)CC2)CC1 -25.8%
CCCn1cnc2c(SCC(=O)O)nc(N)nc21 1.5% [at 11.4 µM]
COc1ccc(F)cc1S(=O)(=O)NC(Cc1ccccc1)C(N)=O (centres undefined) -11.3%
CO/N=C/c1ccc(N2CCN(C(=O)c3ccc(Cl)cc3Cl)CC2)c([N+](=O)[O-])c1 -16.1%
CCOC(=O)N1CCC(NS(=O)(=O)c2ccc3c(c2)C(C)(C)C(=O)N3C)CC1 14%
CCc1ccc(OCCCC(=O)Nc2ccc(N3CCCCC3)cc2)cc1 -6.6%
COC(=O)C/C=C1\c2ccccc2[C@H](OC)[C@H]1C -6.47% [at 11.4 µM]
CO[C@H]1COC(=O)[C@@H](Cc2ccccc2)NC(=O)[C@@H](C)COC(=O)C/C=C\[C@@H]1C -3.6% [at 11.4 µM]
CC(=O)Nc1ccc2c(c1)OCCOCCOc1cc(NC(C)=O)ccc1OCCOCCOCCO2 -0.0222%
Cc1nn(Cc2ccc(Cl)cc2)c(C)c1NC(=O)CSc1nc2c(c(C(F)(F)F)n1)CCc1ccccc1-2 -27.6%
Cc1c(Cl)c(S(N)(=O)=O)cc2c1=NC=NS=2(=O)O -9.57% [at 2.29 µM]
CC(C)/C(=N/[N+](C)(C)C)c1ccccc1 -16.2% [at 2.29 µM]
O=C(CN(Cc1ccccc1Cl)C(=O)c1ccc(CN2CCOCC2)o1)NCC1CCCO1 (centres undefined) 0.687%
CCCc1nnc(NC(=O)CN2C(=O)C3C4C=CC(C4)C3C2=O)s1 (centres undefined) -24.4%
COC(=O)[C@@H]1CC[C@H](C)[C@@H](c2ccc(C)cc2)N1C(=O)c1ccc(/C=N\O[C@@H](C)c2cn([C@H](CO)Cc3ccccc3)nn2)cc1 -8.03% [at 11.4 µM] and -18.7% [at 11.4 µM]
O=[N+]([O-])c1cc(/C=N/N2CCN(C3c4ccccc4-c4ccccc43)CC2)ccc1Cl -17%
COC(=O)N1CCC2(CCCN(Cc3ccccc3OC)C2)CC1 -13.1%
C#CCOCCCC(=O)O -1.25% [at 11.4 µM]
Cc1cccc(C(=O)N2CCN(c3ccc([N+](=O)[O-])c(NCc4ccco4)c3)CC2)c1 -10.7%
Cc1ccc(C(c2nnnn2CC2CCCO2)N2CCN(C(=O)c3ccco3)CC2)cc1 (centres undefined) -19.2%
COc1cccc(Cn2c(=O)c(-c3ccc(Cl)cc3)nc3cnc(N4CCN(C)CC4)nc32)c1 -16.3%
c1ccc2c(c1)nnn2CN1CCOCC1 -8.08% [at 11.4 µM]
CC(C)(C)NC(=O)CSc1nnc(Cc2ccc3c(c2)OCO3)n1C1CCCCC1 -16.8%
CCN1CCc2nc(N)oc2CC1 -7.3%
C=CCNC(=O)c1ccc(-c2nc(-c3ccc(Cl)c(Cl)c3)cs2)cc1 -28.6%
CC(C)(C)CC(C)(C)c1ccc(O)c(C[N+](C)(C)[O-])c1 -17.9% [at 2.29 µM]
C[N+]1(CCCC[N+]2(C)CCCCCCC2)CCCCCCC1 -10.4% [at 2.29 µM]
O=C(O)[C@@H](S)[C@H](S)C(=O)O -20.1% [at 11.4 µM]
NS(=O)(=O)c1ccc(N=C2C(=O)Nc3ccccc32)cc1 -12.7% [at 2.29 µM]
FC(F)(F)c1cnc(N2CCC(=NOCc3ccc(Cl)cc3)CC2)c(Cl)c1 -7.97%
O=C(O)[C@@H]1CCCN1Cc1c[nH]c2ccccc12 -13.1% [at 11.4 µM]
CCOc1ccc(C2C(C(=O)O)c3ccccc3C(=O)N2CCN2CCOCC2)cc1 (centres undefined) -19.1%
C/C(CC(=O)NC1CCCC1)=N\NC(=O)Cc1cccs1 -21.3%
O=C(O)c1c(-c2c3ccc(=O)cc-3oc3cc(O)ccc23)cc2ccccc2c1-c1ccccc1 -17.6% [at 2.29 µM]
CC1CN(C2CCN(C(=O)c3cccc(Cl)c3)CC2)CC(C)O1 (centres undefined) -4.5%
O=C(O)[C@H]([C@H]1NCCS1)N1Cc2ccccc2C1 -13.4% [at 2.29 µM]
Cn1c(CN2CCCCC2)nc2cc(NC(=O)c3ccc(Cl)cc3)ccc21 -11.7%
COc1cc(Cl)c(C)cc1NC(=O)CNC(=O)Cn1cnc2ccccc2c1=O -7.13%
N[C@@H](Cc1nn[nH]n1)C(=O)O -8.69% [at 11.4 µM]
CC(=O)Nc1ccc2nc(C3CCCCC3)[nH]c2c1 -30%
Cn1c(=O)c2cc(S(=O)(=O)NCCC(=O)Nc3ccc(Cl)cc3)ccc2n(C)c1=O -4.77%
O=C(/C=C/c1ccco1)NC(=S)Nc1ccc(N2CCOCC2)c(Cl)c1 -5.19%
Cc1ccc(NC(=O)CN(C)C(=O)CSc2n[nH]c(N)n2)cc1 8.75%
Cc1ccccc1C(=O)N1CCN(c2ccc([N+](=O)[O-])c(NCc3ccco3)c2)CC1 -15.1%
COc1ccc(N2CCN(C(=N)/C(C(C)=O)=C(\C)O)CC2)cc1 -6.13%
CN(C)c1cc[n+](CC(=O)Nc2cc(C(F)(F)F)ccc2Cl)cc1 -18.9%
COC(=O)C/C=C\[C@@H](C)[C@@H](/C=N\O[C@@H](C)c1cn([C@H]2COC[C@H]2O)nn1)NS(=O)(=O)c1ccc(C)cc1 -5.92% [at 11.4 µM]
